Luminol counter: counter-screen for Nox1 inhibitors: inhibitors of luminol chemiluminescence | inhibition, % at 6.7 µM | AID 1823, 2009 | HRP/luminol/H2O2 chemiluminescence counterscreen | 0.4% of 16,000 active; further: reference of the scale not given here
KOR antag MB: antagonists of human kappa opioid receptor OPRK1, Maybridge library; Kappa-type opioid receptor (Homo sapiens), P41145; OPRK1 cells, antagonist mode, fluorescence readout; inhibition, % at 9 µM; 0.4% of 16,000 active; in the data active means inhibition above about 50%
TLR4 MyD88 blk: inhibitors of human TLR4-MyD88 binding; Toll-like receptor 4 (Homo sapiens), O00206; Cell-based TLR4-MyD88 binding inhibition assay; inhibition, % at 10 µM; 0.06% of 16,000 active; AID 811, 2007; in the data active means inhibition above about 45%
Nox1 inhibitor: inhibitors of human NADPH oxidase 1 (Nox1); HT29 cells, luminol chemiluminescence ROS; inhibition, % at 6.7 µM; 0.81% of 16,000 active
PME-1 Maybridge: inhibitors of human PME-1 in Maybridge library; 0.5% of 16,000 active; Protein phosphatase methylesterase 1 (Homo sapiens), Q9Y570; inhibition, % at 9 µM; AID 2291, 2010; recombinant PME-1, FP-Rh probe fluorescence polarization; in the data active means inhibition above about 30%
Target sequence (Q9Y570 whole entry, looked up): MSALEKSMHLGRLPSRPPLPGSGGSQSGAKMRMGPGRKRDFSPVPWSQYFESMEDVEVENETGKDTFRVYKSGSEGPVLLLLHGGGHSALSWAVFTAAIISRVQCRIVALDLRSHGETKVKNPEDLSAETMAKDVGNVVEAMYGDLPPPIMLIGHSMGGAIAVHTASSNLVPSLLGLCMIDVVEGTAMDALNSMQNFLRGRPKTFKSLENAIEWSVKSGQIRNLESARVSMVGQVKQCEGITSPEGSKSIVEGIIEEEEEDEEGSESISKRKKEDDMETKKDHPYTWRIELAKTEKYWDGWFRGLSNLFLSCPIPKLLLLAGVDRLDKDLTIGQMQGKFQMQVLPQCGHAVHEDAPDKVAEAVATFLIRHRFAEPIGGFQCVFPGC
NOTCH ag: agonists of NOTCH signaling; activation, % at 2.5 µM; 0.4% of 15,000 active; NOTCH signaling luciferase reporter cells, luminescence; in the data active means activation above about 2.2%
Hits are given with their value; n = inactive; x = no result shown. Sampled rows, rich in hits. Any-hit rate of the full collection: about 2.6%. Unless noted, no stated cut-off is given here; in the data, active means inhibition above about 75%; inactive means the rest.

SMILES	Luminol counter	KOR antag MB	TLR4 MyD88 blk	Nox1 inhibitor	PME-1 Maybridge	NOTCH ag
Cc1cc(S(=O)(=O)NNc2ncnc3cc(C(C)(C)C)sc23)c(C)cc1Cl	n	n	n	94	n	n
CN(C)c1ccc(-n2nnnc2SCc2ccc(Cl)cc2)cc1	n	59	n	n	n	n
O=C(NNc1cc(Cl)cc(Cl)c1)c1ccc(F)cc1F	76	n	n	n	n	n
CC(=NCc1ccccc1)c1ccccc1O	n	n	n	n	n	x
Nc1nc(NCc2ccccc2OC(F)(F)F)n[nH]1	n	n	n	88	n	n
Cc1ccc(C(=O)NNc2ncnc3cc(C(C)(C)C)sc23)cc1	n	n	n	n	n	n
COc1ccc(Cl)cc1NC(=O)Nc1ccc(N(C)C)cc1	n	n	n	99	n	n
CCOC(=O)c1c(NC(=O)c2ccc([N+](=O)[O-])o2)nc(SC)n1Cc1cccs1	n	n	n	n	n	n
C=CCn1c(C(C)Oc2ccc(Cl)cc2)n[nH]c1=S (centres undefined)	94	n	n	n	n	n
COc1cc([N+](=O)[O-])c(OC)cc1SCc1n[nH]c(=S)n1-c1ccc(C)cc1	n	76	n	n	n	n
c1csc(-c2nn[nH]n2)c1	n	n	n	n	n	2.9
Cc1cc(=O)n2c([nH]c3ccccc32)c1C#N	85	n	n	n	n	n
Cc1ccc(SC#N)c(N)n1	n	n	n	100	n	n
Oc1ccccc1-c1nc(-c2ccc3c(c2)CCO3)n[nH]1	n	n	n	n	n	n
Cc1cc(NC(=O)c2cc(-c3ccccc3)c(C(F)(F)F)s2)on1	n	n	n	n	n	n
O=c1c2ccccc2oc2cc(O)ccc12	n	n	n	n	n	n
Cc1ccc(S(=O)(=O)NC(=O)NCC2CCN(S(=O)(=O)c3ccccc3)CC2)cc1	n	n	n	n	n	n
CCS(=O)(=O)c1ccc(O)c(NC(=O)c2ccccc2C(=O)O)c1	n	n	x	96	n	n
O=c1c2cc(-c3ccccc3)sc2nnn1/N=C/c1cccs1	n	71	n	n	n	n
Cc1ccc2nc(-c3ccsc3)cn2c1	n	n	n	n	n	n
O=C(C1CCCCC1)N1CC(=O)N(CCc2ccccc2)C(=O)C1	n	n	n	n	n	n
Cc1sc2c(c1C)C(=O)/C(=C\Nc1ccccc1Cl)S(=O)(=O)N2C	n	n	n	n	n	n
O=C1c2ccccc2C(=O)N1Nc1ccc(N2CCOCC2)cc1	n	n	n	n	n	n
COc1ccc(OC(=O)c2ccc3ncccc3c2)cc1	n	n	n	92	n	n
COC(=O)c1cnn(-c2ccc(Cl)cc2)c1C=Nc1ccc(C)cc1	n	n	n	n	n	n
SMILES	Luminol counter	KOR antag MB	TLR4 MyD88 blk	Nox1 inhibitor	PME-1 Maybridge	NOTCH ag
COC(=O)c1cnn(-c2ccc(Cl)cc2)c1C=C(C#N)C#N	n	75	n	n	n	n
O=C1C=CC(=O)N1CCc1ccccc1	n	n	n	100	n	n
CCCCCCCCCCCC(=O)ON1C(=O)CCC1=O	n	50	n	n	n	n
COc1cc(CCC(=O)NNC(=S)Nc2ccc(F)cc2)cc(OC)c1OC	92	n	n	n	n	n
Fc1ccc(N/N=C/c2sccc2Oc2ccccc2)c(F)c1	n	n	n	n	n	n
O=C1CNC(=S)N1CCc1ccc(O)c(O)c1	96	n	n	93	n	n
Cn1cnc(S(=O)(=O)Nc2ccc(N3CCCCC3)cc2)c1	n	n	n	87	n	n
Cn1c(CC#N)n[nH]c1=S	n	n	n	n	n	n
CC(=O)N1CCSC1C(=O)NN (centres undefined)	n	n	n	n	n	n
CC(C)NC(=O)O/N=C(/N)COc1ccc(C2SCCS2)cc1	n	n	n	n	n	n
N#CC(C#N)=Cc1ccc(OCc2ccsc2C#N)cc1	n	n	n	n	n	n
C(=Nc1cccc2ccccc12)c1ccccc1	n	n	n	n	n	n
CC1(C)N=c2ccc([N+](=O)[O-])cc2=N1	n	n	n	n	38	n
O=C(NCc1c(Cl)cccc1Oc1ccccc1)Nc1ccc(F)cc1	n	n	n	n	n	n
CCOc1c(NN(C)C)c(=O)c1=O	102	n	n	n	n	n

High-throughput results as filed in PubChem.
